Assay results reported in ChEMBL document CHEMBL1961873, “Compounds: GSK PKIS; Assays: Nanosyn kinase panel” (2012).

Assays:
[1] = biological target: T1, Mitogen-activated protein kinase 12 (Homo sapiens) (UniProt P53778); conditions: at 1 µM;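 further: values are averaged p38gamma kinase inhibition readings, compounds tested at 1 µM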
T1 sequence (whole entry): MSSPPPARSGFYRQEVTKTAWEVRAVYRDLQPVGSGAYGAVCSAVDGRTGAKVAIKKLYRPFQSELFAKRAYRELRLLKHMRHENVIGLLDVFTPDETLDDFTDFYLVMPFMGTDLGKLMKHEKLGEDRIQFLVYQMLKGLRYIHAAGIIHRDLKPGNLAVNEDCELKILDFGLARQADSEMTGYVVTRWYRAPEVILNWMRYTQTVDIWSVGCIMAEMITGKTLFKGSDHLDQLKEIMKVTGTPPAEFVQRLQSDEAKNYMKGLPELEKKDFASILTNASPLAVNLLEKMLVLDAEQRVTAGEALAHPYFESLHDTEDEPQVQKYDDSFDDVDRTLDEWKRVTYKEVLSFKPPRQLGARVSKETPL

[2] = biological target: SRSF protein kinase 1 (Homo sapiens) (UniProt Q96SB4); conditions: at 0.1 µM
[3] = biological target: SRSF protein kinase 1 (Homo sapiens) (UniProt Q96SB4); conditions: at 1 µM
[4] = biological target: Phosphatidylinositol 4,5-bisphosphate 3-kinase catalytic subunit alpha isoform (Homo sapiens) (UniProt P42336); conditions: at 0.1 µM
[5] = biological target: Phosphatidylinositol 4,5-bisphosphate 3-kinase catalytic subunit alpha isoform (Homo sapiens) (UniProt P42336); conditions: at 1 µM
[6] = biological target: T2, Phosphatidylinositol 4,5-bisphosphate 3-kinase catalytic subunit delta isoform (Homo sapiens) (UniProt O00329); conditions: at 0.1 µM
T2 sequence (whole entry): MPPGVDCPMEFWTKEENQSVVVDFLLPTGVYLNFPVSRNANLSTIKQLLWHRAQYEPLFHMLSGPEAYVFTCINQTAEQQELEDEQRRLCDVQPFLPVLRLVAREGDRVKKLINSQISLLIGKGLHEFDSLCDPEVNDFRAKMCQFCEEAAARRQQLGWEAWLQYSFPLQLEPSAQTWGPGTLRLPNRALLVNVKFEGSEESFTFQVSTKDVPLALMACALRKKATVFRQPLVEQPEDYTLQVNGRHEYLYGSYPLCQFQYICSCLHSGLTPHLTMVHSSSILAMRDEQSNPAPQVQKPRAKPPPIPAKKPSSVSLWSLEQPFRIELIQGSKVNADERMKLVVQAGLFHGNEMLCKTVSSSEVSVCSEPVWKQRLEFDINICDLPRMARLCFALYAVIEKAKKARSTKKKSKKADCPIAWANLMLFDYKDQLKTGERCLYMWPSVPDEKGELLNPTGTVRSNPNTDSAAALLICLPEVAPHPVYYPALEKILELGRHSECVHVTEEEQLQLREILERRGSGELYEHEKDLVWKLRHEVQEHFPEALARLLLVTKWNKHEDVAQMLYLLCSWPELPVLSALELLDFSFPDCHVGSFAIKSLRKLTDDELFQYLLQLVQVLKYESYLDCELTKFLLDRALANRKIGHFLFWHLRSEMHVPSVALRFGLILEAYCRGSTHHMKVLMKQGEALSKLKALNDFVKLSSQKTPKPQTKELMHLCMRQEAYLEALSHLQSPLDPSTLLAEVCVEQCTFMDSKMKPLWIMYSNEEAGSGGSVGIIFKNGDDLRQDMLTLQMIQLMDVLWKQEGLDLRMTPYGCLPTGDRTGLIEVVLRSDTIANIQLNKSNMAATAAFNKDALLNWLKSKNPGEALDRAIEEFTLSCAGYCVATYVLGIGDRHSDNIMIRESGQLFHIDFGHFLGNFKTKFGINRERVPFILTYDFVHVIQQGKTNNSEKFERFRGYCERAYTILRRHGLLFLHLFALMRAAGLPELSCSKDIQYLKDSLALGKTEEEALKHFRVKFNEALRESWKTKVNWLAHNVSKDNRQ

[7] = biological target: T2, Phosphatidylinositol 4,5-bisphosphate 3-kinase catalytic subunit delta isoform (Homo sapiens); conditions: at 1 µM
[8] = biological target: Phosphatidylinositol 4-kinase beta (Homo sapiens) (UniProt Q9UBF8); conditions: at 0.1 µM
[9] = biological target: Phosphatidylinositol 4-kinase beta (Homo sapiens) (UniProt Q9UBF8); conditions: at 1 µM
[10] = biological target: Sphingosine kinase 1 (Homo sapiens) (UniProt Q9NYA1); conditions: at 0.1 µM
[11] = biological target: Sphingosine kinase 1 (Homo sapiens) (UniProt Q9NYA1); conditions: at 1 µM
[12] = biological target: T3, Sphingosine kinase 2 (Homo sapiens) (UniProt Q9NRA0); conditions: at 0.1 µM
T3 sequence (whole entry): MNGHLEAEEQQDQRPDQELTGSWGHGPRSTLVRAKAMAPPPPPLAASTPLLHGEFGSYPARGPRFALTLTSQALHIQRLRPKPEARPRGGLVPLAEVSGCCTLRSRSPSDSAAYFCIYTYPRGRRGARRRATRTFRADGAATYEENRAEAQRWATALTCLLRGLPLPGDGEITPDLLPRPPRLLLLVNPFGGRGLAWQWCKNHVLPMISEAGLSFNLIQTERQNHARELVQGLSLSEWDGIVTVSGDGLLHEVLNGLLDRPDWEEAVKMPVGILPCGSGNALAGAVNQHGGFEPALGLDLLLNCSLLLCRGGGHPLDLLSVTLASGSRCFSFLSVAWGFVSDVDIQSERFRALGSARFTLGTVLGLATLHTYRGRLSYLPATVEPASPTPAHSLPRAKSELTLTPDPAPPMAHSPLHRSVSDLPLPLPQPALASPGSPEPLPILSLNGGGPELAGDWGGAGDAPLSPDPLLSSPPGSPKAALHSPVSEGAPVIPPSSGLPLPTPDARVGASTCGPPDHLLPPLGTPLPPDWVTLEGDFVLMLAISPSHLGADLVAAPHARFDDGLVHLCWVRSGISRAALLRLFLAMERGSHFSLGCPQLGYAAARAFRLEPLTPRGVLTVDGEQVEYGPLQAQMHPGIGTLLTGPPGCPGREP

[13] = biological target: T3, Sphingosine kinase 2 (Homo sapiens); conditions: at 1 µM
[14] = biological target: Casein kinase II subunit alpha (Homo sapiens) (UniProt P68400); conditions: at 0.1 µM
[15] = biological target: Casein kinase II subunit alpha (Homo sapiens) (UniProt P68400); conditions: at 1 µM
[16] = biological target: T4, Inhibitor of nuclear factor kappa-B kinase subunit alpha (Homo sapiens) (UniProt O15111); conditions: at 0.1 µM
T4 sequence (whole entry): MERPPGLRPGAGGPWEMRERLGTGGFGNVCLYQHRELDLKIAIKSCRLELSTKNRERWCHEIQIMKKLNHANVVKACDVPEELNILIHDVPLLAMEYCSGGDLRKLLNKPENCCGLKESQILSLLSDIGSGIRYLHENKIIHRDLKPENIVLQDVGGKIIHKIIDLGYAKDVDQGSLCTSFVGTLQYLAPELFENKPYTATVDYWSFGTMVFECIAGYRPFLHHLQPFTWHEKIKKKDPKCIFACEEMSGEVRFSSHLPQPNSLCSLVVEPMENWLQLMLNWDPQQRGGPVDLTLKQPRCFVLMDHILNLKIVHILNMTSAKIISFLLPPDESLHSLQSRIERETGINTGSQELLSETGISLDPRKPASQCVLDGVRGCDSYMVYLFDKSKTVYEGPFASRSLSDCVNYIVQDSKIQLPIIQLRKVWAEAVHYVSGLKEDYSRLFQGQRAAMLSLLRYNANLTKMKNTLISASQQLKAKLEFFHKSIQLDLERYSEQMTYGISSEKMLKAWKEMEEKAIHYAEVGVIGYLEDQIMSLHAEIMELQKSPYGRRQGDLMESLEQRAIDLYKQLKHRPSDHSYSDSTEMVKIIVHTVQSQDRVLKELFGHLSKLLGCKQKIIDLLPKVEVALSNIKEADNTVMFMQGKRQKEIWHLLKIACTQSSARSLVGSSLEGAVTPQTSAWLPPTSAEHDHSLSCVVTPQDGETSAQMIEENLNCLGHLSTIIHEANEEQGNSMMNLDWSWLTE

[17] = biological target: T4, Inhibitor of nuclear factor kappa-B kinase subunit alpha (Homo sapiens); conditions: at 1 µM
[18] = biological target: T5, Inhibitor of nuclear factor kappa-B kinase subunit beta (Homo sapiens) (UniProt O14920); conditions: at 0.1 µM
T5 sequence (whole entry): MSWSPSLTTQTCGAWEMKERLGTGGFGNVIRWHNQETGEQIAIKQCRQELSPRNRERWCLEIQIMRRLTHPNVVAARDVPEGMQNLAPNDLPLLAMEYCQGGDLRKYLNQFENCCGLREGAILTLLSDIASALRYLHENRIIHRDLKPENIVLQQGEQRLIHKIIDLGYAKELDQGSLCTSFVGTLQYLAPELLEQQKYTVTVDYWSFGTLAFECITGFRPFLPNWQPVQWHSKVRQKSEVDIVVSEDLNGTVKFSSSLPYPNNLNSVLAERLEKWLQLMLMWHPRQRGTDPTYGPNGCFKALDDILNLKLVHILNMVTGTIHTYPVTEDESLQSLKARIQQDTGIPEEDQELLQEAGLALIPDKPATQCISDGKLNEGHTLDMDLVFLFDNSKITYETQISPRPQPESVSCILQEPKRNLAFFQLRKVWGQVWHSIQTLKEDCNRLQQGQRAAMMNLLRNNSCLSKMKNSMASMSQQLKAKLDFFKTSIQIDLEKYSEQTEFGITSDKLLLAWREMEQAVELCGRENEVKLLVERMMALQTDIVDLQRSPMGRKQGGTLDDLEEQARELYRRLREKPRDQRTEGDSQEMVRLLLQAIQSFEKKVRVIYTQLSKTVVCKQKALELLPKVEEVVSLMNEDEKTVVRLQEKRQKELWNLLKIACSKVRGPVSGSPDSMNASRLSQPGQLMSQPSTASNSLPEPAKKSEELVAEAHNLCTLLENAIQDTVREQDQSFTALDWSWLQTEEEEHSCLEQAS

[19] = biological target: T5, Inhibitor of nuclear factor kappa-B kinase subunit beta (Homo sapiens); conditions: at 1 µM
[20] = biological target: T6, Inhibitor of nuclear factor kappa-B kinase subunit epsilon (Homo sapiens) (UniProt Q14164); conditions: at 0.1 µM;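 further: mean inhibition of IKKε reported, from the GSK PKIS dataset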
T6 sequence (whole entry): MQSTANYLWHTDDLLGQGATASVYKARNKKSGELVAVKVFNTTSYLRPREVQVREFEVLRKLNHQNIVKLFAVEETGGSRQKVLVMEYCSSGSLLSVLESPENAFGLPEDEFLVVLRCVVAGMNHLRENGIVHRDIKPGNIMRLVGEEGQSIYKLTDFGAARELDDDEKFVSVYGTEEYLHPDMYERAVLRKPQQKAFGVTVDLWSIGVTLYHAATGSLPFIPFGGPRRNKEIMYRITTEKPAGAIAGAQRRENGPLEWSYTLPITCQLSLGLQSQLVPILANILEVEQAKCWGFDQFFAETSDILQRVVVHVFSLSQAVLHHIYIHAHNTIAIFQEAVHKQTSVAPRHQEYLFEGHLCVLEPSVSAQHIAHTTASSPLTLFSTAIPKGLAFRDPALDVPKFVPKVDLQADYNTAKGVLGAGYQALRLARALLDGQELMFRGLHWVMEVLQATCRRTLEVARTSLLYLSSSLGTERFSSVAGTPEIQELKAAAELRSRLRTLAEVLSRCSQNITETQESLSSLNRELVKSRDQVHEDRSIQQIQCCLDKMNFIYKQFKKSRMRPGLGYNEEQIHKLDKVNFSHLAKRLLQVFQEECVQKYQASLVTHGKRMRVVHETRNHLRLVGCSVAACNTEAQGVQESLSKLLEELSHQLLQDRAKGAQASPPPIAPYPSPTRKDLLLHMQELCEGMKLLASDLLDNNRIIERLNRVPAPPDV

Sequence of SRSF protein kinase 1 (Homo sapiens) (Q96SB4 whole entry, canonical isoform): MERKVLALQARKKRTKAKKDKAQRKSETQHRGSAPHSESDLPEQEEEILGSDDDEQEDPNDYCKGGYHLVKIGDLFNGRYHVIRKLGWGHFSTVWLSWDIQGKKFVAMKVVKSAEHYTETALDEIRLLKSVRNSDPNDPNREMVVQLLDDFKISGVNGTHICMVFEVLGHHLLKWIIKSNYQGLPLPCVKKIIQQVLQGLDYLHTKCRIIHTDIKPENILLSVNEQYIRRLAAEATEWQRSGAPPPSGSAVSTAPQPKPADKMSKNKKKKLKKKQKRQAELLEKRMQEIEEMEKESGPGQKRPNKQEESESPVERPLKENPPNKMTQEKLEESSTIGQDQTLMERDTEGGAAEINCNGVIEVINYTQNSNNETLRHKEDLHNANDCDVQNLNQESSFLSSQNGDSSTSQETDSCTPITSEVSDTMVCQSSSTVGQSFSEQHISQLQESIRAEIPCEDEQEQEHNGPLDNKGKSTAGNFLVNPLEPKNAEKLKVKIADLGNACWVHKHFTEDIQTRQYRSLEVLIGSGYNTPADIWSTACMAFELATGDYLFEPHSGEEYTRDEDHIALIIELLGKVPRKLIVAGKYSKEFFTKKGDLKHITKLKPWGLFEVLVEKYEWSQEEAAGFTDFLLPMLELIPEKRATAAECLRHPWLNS
Sequence of Casein kinase II subunit alpha (Homo sapiens) (P68400 whole entry, looked up): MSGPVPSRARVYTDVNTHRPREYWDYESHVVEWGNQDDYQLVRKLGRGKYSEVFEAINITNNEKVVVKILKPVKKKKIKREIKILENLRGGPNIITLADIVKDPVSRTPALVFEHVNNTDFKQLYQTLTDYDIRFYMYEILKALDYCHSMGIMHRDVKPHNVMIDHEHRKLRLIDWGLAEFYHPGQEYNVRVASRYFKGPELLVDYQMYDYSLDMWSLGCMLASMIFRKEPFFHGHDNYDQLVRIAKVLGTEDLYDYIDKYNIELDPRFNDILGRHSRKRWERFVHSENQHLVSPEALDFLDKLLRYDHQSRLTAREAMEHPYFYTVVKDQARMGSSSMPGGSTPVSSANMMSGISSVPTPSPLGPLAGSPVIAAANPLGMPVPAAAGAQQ
Sequence of Phosphatidylinositol 4-kinase beta (Homo sapiens) (Q9UBF8 2-816 limits assumed): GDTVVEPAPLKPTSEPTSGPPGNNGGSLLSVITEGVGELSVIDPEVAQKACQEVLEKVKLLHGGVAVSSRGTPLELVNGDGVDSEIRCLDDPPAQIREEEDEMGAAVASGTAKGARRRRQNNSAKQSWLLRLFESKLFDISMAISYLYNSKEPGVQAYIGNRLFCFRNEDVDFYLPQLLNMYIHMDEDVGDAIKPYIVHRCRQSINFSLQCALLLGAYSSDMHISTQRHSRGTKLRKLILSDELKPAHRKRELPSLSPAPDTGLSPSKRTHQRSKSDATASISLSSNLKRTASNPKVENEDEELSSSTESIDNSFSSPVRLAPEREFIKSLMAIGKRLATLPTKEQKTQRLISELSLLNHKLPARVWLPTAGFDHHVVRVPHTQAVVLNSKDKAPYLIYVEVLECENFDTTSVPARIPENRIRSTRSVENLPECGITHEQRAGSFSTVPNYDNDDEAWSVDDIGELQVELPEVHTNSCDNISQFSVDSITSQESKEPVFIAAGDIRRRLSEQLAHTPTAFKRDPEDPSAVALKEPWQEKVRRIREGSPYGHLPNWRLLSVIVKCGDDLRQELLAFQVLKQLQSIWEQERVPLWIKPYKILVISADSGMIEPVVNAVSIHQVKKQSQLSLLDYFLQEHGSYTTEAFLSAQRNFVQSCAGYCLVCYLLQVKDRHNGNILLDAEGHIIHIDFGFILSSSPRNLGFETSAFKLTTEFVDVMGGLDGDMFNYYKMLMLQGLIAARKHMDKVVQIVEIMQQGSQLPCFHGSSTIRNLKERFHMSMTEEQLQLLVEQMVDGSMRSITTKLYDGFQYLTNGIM
Sequence of Sphingosine kinase 1 (Homo sapiens) (Q9NYA1 whole entry): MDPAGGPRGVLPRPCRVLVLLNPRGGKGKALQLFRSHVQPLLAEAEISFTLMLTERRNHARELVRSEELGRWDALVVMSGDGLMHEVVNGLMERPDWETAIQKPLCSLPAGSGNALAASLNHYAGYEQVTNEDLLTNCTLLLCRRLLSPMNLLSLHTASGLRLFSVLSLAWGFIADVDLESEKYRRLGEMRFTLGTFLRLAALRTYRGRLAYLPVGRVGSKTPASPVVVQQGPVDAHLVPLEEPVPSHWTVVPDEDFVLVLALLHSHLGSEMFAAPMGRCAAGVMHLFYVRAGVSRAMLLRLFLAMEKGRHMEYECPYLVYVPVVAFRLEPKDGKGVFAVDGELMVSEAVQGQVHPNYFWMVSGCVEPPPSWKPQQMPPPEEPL
Sequence of Phosphatidylinositol 4,5-bisphosphate 3-kinase catalytic subunit alpha isoform (Homo sapiens) (P42336 whole entry, canonical isoform): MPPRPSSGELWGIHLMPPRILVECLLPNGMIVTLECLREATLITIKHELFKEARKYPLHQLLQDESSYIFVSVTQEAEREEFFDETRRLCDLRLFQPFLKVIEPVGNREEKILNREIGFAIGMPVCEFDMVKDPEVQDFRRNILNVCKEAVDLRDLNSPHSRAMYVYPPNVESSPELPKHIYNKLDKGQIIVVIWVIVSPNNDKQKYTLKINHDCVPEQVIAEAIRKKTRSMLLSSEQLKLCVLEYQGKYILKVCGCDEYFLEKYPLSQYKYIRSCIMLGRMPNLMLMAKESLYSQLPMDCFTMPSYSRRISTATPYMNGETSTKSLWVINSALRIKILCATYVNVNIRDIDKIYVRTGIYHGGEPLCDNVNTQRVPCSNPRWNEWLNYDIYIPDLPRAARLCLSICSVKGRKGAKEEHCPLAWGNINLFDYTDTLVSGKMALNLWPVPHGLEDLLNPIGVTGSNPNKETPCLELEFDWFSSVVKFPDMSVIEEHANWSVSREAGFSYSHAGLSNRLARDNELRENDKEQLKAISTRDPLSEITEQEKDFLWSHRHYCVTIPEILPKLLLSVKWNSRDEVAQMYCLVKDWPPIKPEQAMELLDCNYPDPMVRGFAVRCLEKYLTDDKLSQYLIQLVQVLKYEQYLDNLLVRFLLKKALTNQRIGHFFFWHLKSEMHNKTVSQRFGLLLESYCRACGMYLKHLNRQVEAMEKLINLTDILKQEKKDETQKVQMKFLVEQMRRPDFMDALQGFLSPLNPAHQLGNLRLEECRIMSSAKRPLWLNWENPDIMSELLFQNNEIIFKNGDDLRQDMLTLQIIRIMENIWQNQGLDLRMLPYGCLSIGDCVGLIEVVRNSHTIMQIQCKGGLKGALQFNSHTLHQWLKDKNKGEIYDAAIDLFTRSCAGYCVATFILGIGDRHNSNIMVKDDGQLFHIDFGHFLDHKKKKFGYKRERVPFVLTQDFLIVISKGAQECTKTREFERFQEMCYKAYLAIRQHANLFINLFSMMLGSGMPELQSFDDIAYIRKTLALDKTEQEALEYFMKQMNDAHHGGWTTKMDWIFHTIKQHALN

SMILES	inhibition [1]	inhibition [2]	inhibition [3]	inhibition [4]	inhibition [5]	inhibition [6]	inhibition [7]	inhibition [8]	inhibition [9]	inhibition [10]	inhibition [11]	inhibition [12]	inhibition [13]	inhibition [14]	inhibition [15]	inhibition [16]	inhibition [17]	inhibition [18]	inhibition [19]	inhibition [20]
CCN(CC)S(=O)(=O)c1ccc(OC)c(Nc2ncc(-c3ccccc3)o2)c1	0.41%	1.34%	2.14%	-0.56%	-2.02%	-0.81%	-1.28%	1.63%	0.66%	0.47%	-3.4%	-1.48%	0.49%	2.99%	15.1%	3.54%	-6.23%	0.24%	-0.16%	2.98%
COc1ccc(-c2nn3ncccc3c2-c2ccnc(Nc3ccc4c(c3)OCCO4)n2)cc1	1.16%	-0.82%	-2.72%	2.37%	3.63%	2.13%	5.91%	-2.82%	-1.12%	-0.35%	-0.22%	-0.07%	0.39%	7.89%	3.92%	6.88%	1.71%	3.03%	1.7%	1.54%
Fc1ccc(-c2nn3ccccc3c2-c2ccncc2)cc1	1.62%	-2.12%	-2.82%	0.14%	1.14%	0.32%	2.31%	-1.2%	1.37%	-0.49%	-4.19%	0.23%	-0.19%	-0.45%	0.13%	2.86%	-1.37%	0.51%	0.63%	2.31%
Cc1ccc(O)cc1Nc1ccnc2cc(-c3ccccn3)ccc12	3%	-1.63%	-2.47%	2.72%	7.92%	2.39%	15.8%	-2.37%	-0.81%	0%	0.38%	0.62%	-0.19%	1.53%	-1.39%	1.97%	-1.79%	6.75%	1.3%	5.73%
Nc1nc(-c2cccc(Cl)c2)c(-c2ccc3ncccc3n2)s1	3.06%	0.23%	2.87%	4.68%	8.41%	2.57%	6.4%	0.45%	-3.79%	-1.31%	-3.27%	0.78%	0.1%	4.99%	15.3%	10.6%	13.9%	8.18%	7.33%	9.04%
CC(=O)NCc1cccc(C#Cc2cncnc2Nc2ccc(OCc3cccc(F)c3)c(Cl)c2)c1	1.37%	-0.72%	-2.28%	-1.17%	0.49%	-1.34%	-0.33%	-4.32%	-2.4%	2.94%	-1.56%	-0.13%	-2.39%	-0.56%	1.55%	-0.42%	3.17%	-1.42%	1.29%	0.37%
